Screening data from PubChem.
In the library only some 3.8% were active in any assay of this set; here they are far more common.
MT1-MMP txn act: MT1-MMP promoter transcription activation; AID 750; activation factor at 10 µM; hit rate 0.16% among 86,000; HT1080 MT1-MMP promoter luciferase reporter, luminescence, overnight; stronger effect = higher value;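 active = activation factor of at least 2 for MT1-MMP transcription at 10 µM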
ERa SRC1 inh: ER-alpha (human) coactivator binding inhibition. TR-FRET ER-alpha LBD / SRC-1 peptide, estradiol-bound. hit rate 1.7% among 86,000. P03372. AID 629. inhibition, % at 25.6 µM; in the data active = inhibition above about 50%;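 note: 0% = receptor plus peptide control and 100% = peptide only without receptor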
ERa coact pot: ER-alpha (human) coactivator binding potentiation. P03372. AID 639. coactivator binding (% of control), % at 25.6 µM. hit rate 1.3% among 86,000. TR-FRET ERalpha-LBD/SRC-Cy5 coactivator binding, 2 h; 100 = basal binding, no effect; in the data active = activity above about 200%;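 note: binding measured in presence of low estradiol as agonist stimulus; 0% = peptide alone without receptor and 100% = receptor with peptide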
Calb biofilm kill: kills Candida albicans biofilms | C. albicans biofilm + clotrimazole, Alamar Blue | inhibition, % at 6 µM | hit rate 0.14% among 85,000;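 active = inhibition above 20%; inactive = inhibition below 20%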;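 note: preformed 24 hr biofilms exposed to compound for 48 hr; 0% = biofilm without compound and 100% = blank killed by clotrimazole plus chlorhexidine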
ERb SRC1 inh: blocks coactivator binding to human estrogen receptor beta; Q92731; TR-FRET ER-beta LBD / SRC1-Cy5 peptide binding; receptor agonist-loaded with 1 µM estradiol; inhibition, % at 25.6 µM; hit rate 1.3% among 86,000; AID 633;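 active = compounds whose percent inhibition of the receptor-coactivator binding signal exceeds about 50% in the single-dose screen, limit read from the data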;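 note: 0% = receptor plus peptide wells without compound and 100% = peptide-only wells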
Target sequence (Q92731 whole entry, looked up, the tested form may be a part): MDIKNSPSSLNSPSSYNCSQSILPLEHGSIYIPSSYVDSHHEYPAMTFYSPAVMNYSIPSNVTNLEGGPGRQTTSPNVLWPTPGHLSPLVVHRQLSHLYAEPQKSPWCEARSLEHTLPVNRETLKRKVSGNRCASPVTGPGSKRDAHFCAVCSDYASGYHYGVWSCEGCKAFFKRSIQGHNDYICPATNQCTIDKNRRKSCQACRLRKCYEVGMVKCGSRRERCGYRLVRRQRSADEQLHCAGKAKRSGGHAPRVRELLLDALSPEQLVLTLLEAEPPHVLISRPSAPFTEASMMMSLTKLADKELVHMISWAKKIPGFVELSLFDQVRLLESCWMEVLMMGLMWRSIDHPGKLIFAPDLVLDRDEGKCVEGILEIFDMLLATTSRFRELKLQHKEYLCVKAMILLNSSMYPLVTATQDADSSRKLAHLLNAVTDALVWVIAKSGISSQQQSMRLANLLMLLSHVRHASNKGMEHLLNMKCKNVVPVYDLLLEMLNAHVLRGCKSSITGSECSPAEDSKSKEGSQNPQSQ
Smad3 FoxH1 inh: inhibitors of human Smad3 transcription factor binding; hit rate 0.29% among 88,000; P84022; AID 630; inhibition, % at 25 µM; TR-FRET Smad3/Dy647-FoxH1 peptide binding, europium anti-His;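 active = compounds that reduce the energy-transfer binding signal between the protein and its labelled peptide by more than half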;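 note: 0% = Smad3 plus labelled peptide maximal FRET and 100% = peptide-only background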
An asterisk follows results filed as active; · = not tested or not shown; + = active, no number; [ ] = dose if it differs, or a comment.

SMILES	MT1-MMP txn act	ERa SRC1 inh	ERa coact pot	Calb biofilm kill	ERb SRC1 inh	Smad3 FoxH1 inh
CC(C)c1noc2ncc(C(=O)c3cc(Cl)cc(Cl)c3O)cc12	·	-1.9	83.9	-4.3	2.7	-4.0
O=C(O)c1[nH]c2ccccc2c1-c1ccccc1	1.3	20.2	79.8	3.2	3.3	80.0*[fluorescence artefact?]
c1ccc2oc(-c3ccc(Nc4nc(N5CCCCC5)nc(N5CCOCC5)n4)cc3)nc2c1	1.1	19.8	92.6	8.1	27.5	10.9
CCCNCc1cc(OC)c(OCCC)cc1Cl	1.1	-5.1	119.9	2.0	-13.1	2.9
c1ccc2c(c1)nc(NCCN1CCOCC1)c1nncn12	1	-1.9	113.5	10.1	-9.1	12.8
COc1cc(C(=O)Oc2c(CN3CCOCC3)cc(Cl)c3cccnc23)cc(OC)c1OC	·	-9.6	218.1*	-5.2	4.5	10.2
CC(C)(C)C(=O)NCCN1CCN(C(=O)C(C)(C)C)CC1	1.4	-9.1	103.2	8.7	0.5	-0.9
O=C(CSCC(=O)NCc1ccco1)NCc1ccco1	1.2	4.6	84.1	0.3	5.3	-3.0
O=C(c1cc2ccccc2oc1=O)N(Cc1ccco1)Cc1cccs1	1.1	-9.2	537.1*	2.8	-5.9	-6.2
CCc1nnc(NC(=O)CSc2nnc3scc(-c4ccc(C)cc4)n23)s1	1.1	1.3	106.3	-2.1	3.1	-1.1
COC(=O)[C@@]1(Cc2ccc(OC)cc2)[C@H]2c3cc(C(=O)N4CCCC4)n(CCc4ccc(O)c(OC)c4)c3C[C@H]2CN1C(=O)c1ccccc1	1.1	·	·	·	·	·
O=C(O)CN(CCN(CC(=O)O)CC(=O)O)CC(=O)O.[Cu+2]	·	·	·	·	·	22.8
O=c1[nH]c2cc3c(cc2cc1C(c1nnnn1C1CCCC1)N1CCSCC1)OCCO3 (configuration not stated)	1.1	20.5	214.9*[fluorescence artefact?]	4.2	9.6	14.6
Cc1sc2ncnc(SCC#N)c2c1C	1.1	75.5*[fluorescence artefact?]	97.1	7.4	48.2	4.0
CC(C)c1nc2sc3c(SCC(=O)NCc4ccco4)ncnc3c2c2c1CCC2	1	10.6	+[fluorescence artefact?]	2.4	11.7	-9.0
Cc1cccc(-n2c(SCCC(=O)O)nnc2-c2cccs2)c1C	1	-0.2	93.5	8.1	50.2*	8.6
CCCCOc1ccc(C(=O)NCc2ccccn2)cc1	1.3	-36.5	622.7*[fluorescence artefact?]	2.0	-15.4	9.7
CCn1nc(C)c(NS(=O)(=O)c2ccccc2)c1C	1.2	9.0	113.9	4.0	5.1	11.5
COc1ccccc1-c1nc2s/c(=C\c3cccs3)c(=O)n2n1	1.3	67.0*[fluorescence artefact?]	42.6	-1.6	38.7	7.0
C[C@@H]1CCCN(C[C@@H](O)CN2CCCc3ccccc32)C1	·	·	·	·	·	-7.4
Cc1ccc(Nc2nnc(SCC(=O)NCc3ccco3)s2)cc1	1.2	68.2*	74.2	1.5	49.2	6.5
CCOC(=O)c1sc(NC(=O)c2ccc3ncsc3c2)nc1C	0.8	22.9	473.3*	5.3	28.7	21.9
O=C(O)[C@@H](Br)[C@@H](Br)c1ccccc1[N+](=O)[O-]	·	·	·	·	·	12.7
O=C(Cc1cccs1)Nc1cccc(C(=O)Nc2ccco2)c1	1.1	-1.0	102.7	3.7	-1.9	6.0
CCOC(=O)c1sc(=NC(=O)c2cccc(OC)c2)n(C)c1C	1.5	11.2	140.7	0.0	29.1	0.2
SMILES	MT1-MMP txn act	ERa SRC1 inh	ERa coact pot	Calb biofilm kill	ERb SRC1 inh	Smad3 FoxH1 inh
O=C(O)c1nnsc1-c1ccc(-c2snnc2C(=O)O)cc1	·	·	·	·	·	33.6
CCC(C)(C)n1nnnc1C(c1cc(OC)ccc1OC)N1CCC(C(N)=O)CC1 (configuration not stated)	1.1	-3.9	101.5	7.3	-7.1	-2.5
O=C(Nc1ccc2c(c1)OCO2)c1cc2ncc(Br)cn2n1	1.3	77.5*[fluorescence artefact?]	71.1	2.3	66.8*[fluorescence artefact?]	9.4
O=C(O)/C(Cc1cn[nH]n1)=N\O	·	·	·	·	·	-4.2
COc1nc(C)nc(NC(=O)NS(=O)(=O)c2ccc(C)cc2)n1	·	4.8	79.8	5.2	50.6*[fluorescence artefact?]	-9.8
CCOC(=O)c1ccc2nc(NC(=O)c3cccs3)sc2c1	0.6	78.4*[fluorescence artefact?]	105.9	2.0	53.8*[fluorescence artefact?]	3.7
N[C@@H](Cc1[nH]nc2ccccc12)C(=O)O	·	·	·	·	·	-3.7
O=C(CSc1nc2c(c(=O)n1-c1ccc(Br)cc1)SCC2)Nc1nccs1	1.2	59.4*	152.2	3.4	24.8	-7.8
O[C@@H](c1cc(-c2ccc(Cl)cc2)nc2ccccc12)[C@@H]1CCCCN1	·	·	·	·	·	12.1
COc1ccc(C(=O)COc2ccccc2N2C(=O)C3C4C=CC(C4)C3C2=O)cc1 (configuration not stated)	1.6	50.6*[fluorescence artefact?]	58.9	6.3	2.1	8.7
O=C(Nc1cccc(NC(=O)c2ccc(Br)o2)n1)c1ccc(Br)o1	·	30.3	257.8*[fluorescence artefact?]	8.3	21.6	-50.4
COc1ccc([C@@H](Nc2ccccn2)c2cc(C(C)(C)C)cc(C(C)(C)C)c2O)cc1	·	·	·	·	·	69.4*
CCN(CC)c1ccc(NC(=O)c2cnc3ccccn3c2=O)c(C)c1	1.3	-40.7	628.6*[fluorescence artefact?]	-2.8	-1.2	-1.5
C[C@@]12CC[C@H]3c4ccc(OCC(=O)O)cc4CC[C@@H]3[C@H]1CCC2=O	·	·	·	·	·	-12.3
CCOc1ccc2nc(Nc3nc(CSc4nnnn4-c4ccccc4)cc(=O)[nH]3)nc(C)c2c1	1.1	70.1*[fluorescence artefact?]	215.6*[fluorescence artefact?]	-2.7	39.4	-7.7
COc1ccc(-n2c(SCC(=O)Nc3nccs3)nc3sc4c(c3c2=O)CCN(C)C4)cc1	1.1	51.1*	182.2	5.2	24.6	3.6
O=C(COC(=O)C1CCN(S(=O)(=O)c2cc([N+](=O)[O-])ccc2Cl)CC1)Nc1ncc(Cl)cc1Cl	1.2	78.4*[fluorescence artefact?]	17.8	9.0	80.2*[fluorescence artefact?]	27.0
COc1ccccc1NS(=O)(=O)c1ccc(C(=O)OCC(=O)NCc2ccco2)cc1	1.1	72.6*[fluorescence artefact?]	63.4	7.4	45.1	-3.1
O=C(Nc1ccc(N2CCN(C(=O)c3ccccc3)CC2)cc1)c1ccc(Br)o1	0.8	-0.3	100.5	3.0	8.9	0.5
COc1cc(C2C(C#N)=C(N)Oc3cc(C)oc(=O)c32)cc2c1OCO2 (configuration not stated)	1.2	70.0*	100.7	4.1	62.0*	17.1
O=C(c1nc2ccc([N+](=O)[O-])cc2[nH]c1=O)[C@@H](O)c1ccc2c(c1)OCO2	·	·	·	·	·	13.8
O=C(CSc1ncnc2c1oc1ccccc12)Nc1cccc(Cl)c1	1.3	6.3	372.7*[fluorescence artefact?]	6.9	26.4	23.1
CCN(CC)C(=O)c1c[nH]c2ccc(S(=O)(=O)Nc3cc(C)cc(C)c3)cc2c1=O	1	56.2*	25.9	9.3	23.7	8.7
O=C(OCc1cccc2ccccc12)c1ccc2c(=O)[nH]c(CN3CCOCC3)nc2c1	1.1	-1.1	142.0	3.2	-0.1	5.9
O=C(COC(=O)CCOc1ccccc1)NCc1ccco1	1.1	70.0*	92.2	3.0	61.7*[fluorescence artefact?]	15.8
